# Data from PMC8384837, “Expanding the binding specificity for RNA recognition by a PUF domain”.
# Assays:
# Test in all cases: yeast three-hybrid, YBZ-1, SC-Leu-His + 0.5 mM 3-AT, 4 days
# Settings in all cases: tags: N-Gal4 AD-HA kept; label: inside an RPR1-promoter hybrid RNA with tandem MS2 sites; ssRNA
# PUM1 PUF domain R1-RHV = PUM1 PUF domain R1-RHV (Homo sapiens, UniProt Q14671 828-1176, S863R;R864H;Q867V)
# Method in brief: (§1)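 Pumilio-1 PUF domain libraries, randomized at the three base-contacting residues of each repeat, were co-expressed with matching RNA elements from a centromeric plasmid in strain YBZ-1, which carries a LexA–MS2 coat fusion and a HIS3 reporter. Transformants grew for four days on SC-Leu (input) or on SC-Leu-His + 0.5 mM 3-AT (selection), and the repeat regions were PCR-amplified and Illumina-sequenced. The interaction score is the log change in variant frequency from input to selection. That logarithm is base 2, with a pseudocount of 1 where a variant was absent.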
# PUM1 PUF domain R1-KDL = PUM1 PUF domain R1-KDL (Homo sapiens, UniProt Q14671 828-1176, S863K;R864D;Q867L)
# Method in brief: as §1
# PUM1 PUF domain R5-GFL = PUM1 PUF domain R5-GFL (Homo sapiens, UniProt Q14671 828-1176, C1007G;R1008F;Q1011L)
# Method in brief: as §1
# PUM1 PUF domain R4-PFR = PUM1 PUF domain R4-PFR (Homo sapiens, UniProt Q14671 828-1176, N971P;H972F;Q975R)
# Method in brief: as §1
# PUM1 PUF domain R4-WAR = PUM1 PUF domain R4-WAR (Homo sapiens, UniProt Q14671 828-1176, N971W;H972A;Q975R)
# Method in brief: as §1
# PUM1 PUF domain R7-KFF = PUM1 PUF domain R7-KFF (Homo sapiens, UniProt Q14671 828-1176, S1079K;N1080F;E1083F)
# Method in brief: as §1
# PUM1 PUF domain R1-HGR = PUM1 PUF domain R1-HGR (Homo sapiens, UniProt Q14671 828-1176, S863H;R864G;Q867R)
# Method in brief: as §1
# PUM1 PUF domain R8-PFQ = PUM1 PUF domain R8-PFQ (Homo sapiens, UniProt Q14671 828-1176, N1122P;Y1123F)
# Method in brief: as §1
# PUM1 PUF domain R8-RRP = PUM1 PUF domain R8-RRP (Homo sapiens, UniProt Q14671 828-1176, N1122R;Y1123R;Q1126P)
# Method in brief: as §1
# PUM1 PUF domain R3-ARR = PUM1 PUF domain R3-ARR (Homo sapiens, UniProt Q14671 828-1176, C935A;Q939R)
# Method in brief: as §1
# PUM1 PUF domain R3-RRM = PUM1 PUF domain R3-RRM (Homo sapiens, UniProt Q14671 828-1176, C935R;Q939M)
# Method in brief: as §1
sequence,measurement,setting,value
GGCUAGAACUAGUGGAUCCCCCGGCGCCCGGCGGCUCGAGCCCGGGUAAGUGUAAAUCGUCUGCAUGCCGCCGGGCGCCAUGCCUGCAGGUCGACUCUAGAAAACAUG,binding signal,PUM1 PUF domain R1-RHV,1.47 log2 enrichment (interaction score)
same,binding signal,PUM1 PUF domain R1-KDL,0.72 log2 enrichment (interaction score)
GGCUAGAACUAGUGGAUCCCCCGGCGCCCGGCGGCUCGAGCCCGGGUAAGUGUGAAUAGUCUGCAUGCCGCCGGGCGCCAUGCCUGCAGGUCGACUCUAGAAAACAUG,binding signal,PUM1 PUF domain R5-GFL,1.77 log2 enrichment (interaction score)
GGCUAGAACUAGUGGAUCCCCCGGCGCCCGGCGGCUCGAGCCCGGGUAAGUGUACAUAGUCUGCAUGCCGCCGGGCGCCAUGCCUGCAGGUCGACUCUAGAAAACAUG,binding signal,PUM1 PUF domain R4-PFR,6.57 log2 enrichment (interaction score)
same,binding signal,PUM1 PUF domain R4-WAR,3.19 log2 enrichment (interaction score)
GGCUAGAACUAGUGGAUCCCCCGGCGCCCGGCGGCUCGAGCCCGGGUAAGUAUAAAUAGUCUGCAUGCCGCCGGGCGCCAUGCCUGCAGGUCGACUCUAGAAAACAUG,binding signal,PUM1 PUF domain R7-KFF,3.16 log2 enrichment (interaction score)
GGCUAGAACUAGUGGAUCCCCCGGCGCCCGGCGGCUCGAGCCCGGGUAAGUGUAAAUUGUCUGCAUGCCGCCGGGCGCCAUGCCUGCAGGUCGACUCUAGAAAACAUG,binding signal,PUM1 PUF domain R1-RHV,2.89 log2 enrichment (interaction score)
same,binding signal,PUM1 PUF domain R1-HGR,2.93 log2 enrichment (interaction score)
same,binding signal,PUM1 PUF domain R1-KDL,3.53 log2 enrichment (interaction score)
GGCUAGAACUAGUGGAUCCCCCGGCGCCCGGCGGCUCGAGCCCGGGUAAGCGUAAAUAGUCUGCAUGCCGCCGGGCGCCAUGCCUGCAGGUCGACUCUAGAAAACAUG,binding signal,PUM1 PUF domain R8-PFQ,3.59 log2 enrichment (interaction score)
same,binding signal,PUM1 PUF domain R8-RRP,4.45 log2 enrichment (interaction score)
GGCUAGAACUAGUGGAUCCCCCGGCGCCCGGCGGCUCGAGCCCGGGUAAGUCUAAAUAGUCUGCAUGCCGCCGGGCGCCAUGCCUGCAGGUCGACUCUAGAAAACAUG,binding signal,PUM1 PUF domain R7-KFF,2.82 log2 enrichment (interaction score)
GGCUAGAACUAGUGGAUCCCCCGGCGCCCGGCGGCUCGAGCCCGGGUAAGUGUAAUUAGUCUGCAUGCCGCCGGGCGCCAUGCCUGCAGGUCGACUCUAGAAAACAUG,binding signal,PUM1 PUF domain R3-ARR,3.37 log2 enrichment (interaction score)
same,binding signal,PUM1 PUF domain R3-RRM,3.06 log2 enrichment (interaction score)
